Test results taken from PubChem BioAssay (NCATS).
Inconclusive results are not listed. Activity calls are given as the source filed them. The call rests on the fitted dose curve; in most records, active means well fitted curve in the direction sought with a large enough effect; inconclusive means small, poorly fitted or top-dose-only effect, or another doubt; inactive means no such curve, though single readings can be large; an effect the other way counts as inactive or inconclusive.

Key:
[1] = Cell Viability - H-4-II-E (AID 543); further: on the % scale 0 is the no-effect control and ±100 the full control effect; nearly all actives have a fitted effect of over 35% in size
Outline: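 Rat hepatoma H-4-II-E cells (1500/well) were plated, incubated 5 hr at 37 °C, then exposed to compounds for 40 hr at 37 °C. Cellular ATP was read by CellTiter-Glo luminescence; AC50 came from Hill-equation fits of concentration-response data.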

[2] = Cell Viability - SH-SY5Y (AID 544); conditions: SH-SY5Y neuroblastoma cell viability; viability change, negative = cytotoxic: at 92.2 µM (top of the series); further: nearly all actives have a fitted effect of over 55% in size
Outline: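 Human neuroblastoma SH-SY5Y cells (1500/well) in complete medium were exposed to compounds for 40 hr at 37 °C; intracellular ATP was then quantified by CellTiter-Glo luminescence after 20 min at room temperature. AC50 came from Hill-equation concentration-response fits.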

[3] = Cell Viability - Renal Proximal Tubule (AID 545); further: nearly all actives have a fitted effect of over 40% in size
Outline: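 Primary rat renal proximal tubule cells (1000/well) were treated with compounds for 40 hr at 37 °C in complete medium. Intracellular ATP was measured by CellTiter-Glo luminescence, and AC50 values came from Hill-equation fits of concentration-response data.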

[4] = Cell Viability - Mesenchymal (AID 546);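 further: cells exposed to compound for 40 hours before reading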
Outline: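 Normal human renal glomerulus-derived kidney mesenchymal cells, 1000 per well in complete medium, were treated with compounds for 40 hr at 37 °C. Viability was read as intracellular ATP by CellTiter-Glo luminescence; AC50 values came from Hill-equation fits of qHTS concentration-response data.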

[5] = Cellular Toxicity (caspase-3) HepG2 (AID 654);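 further: cells exposed to compound for 16 hours before reading; 0% = DMSO alone and 100% = caspase signal from 100 µM tamoxifen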
Outline: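 HepG2 cells (1500/well) in complete medium were treated with compounds for 16 hr at 37 °C. Caspase-3/7 activity was then read as luminescence from peptide-aminoluciferin cleavage. AC50 came from Hill fits, normalized to DMSO and 100 uM tamoxifen.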

[6] = Cellular Toxicity (caspase-3) Jurkat (AID 655); conditions: Jurkat caspase-3 activation, luminescence; caspase-3 activation: at 92.2 µM (top of the series), DMSO = 0%, tamoxifen = 100%;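 further: cells exposed to compound for 16 h at 37 °C before reading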
Outline: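 Jurkat cells (5000/well) in complete medium were treated with compounds for 16 hr at 37 °C, then Caspase-Glo 3/7 luminescence was read after 20 min at room temperature. Data normalized to DMSO (basal) and 100 uM tamoxifen (100%); AC50 from Hill fit.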

[7] = Cellular Toxicity (caspase-3) SHSY5Y (AID 657)
Outline: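 SH-SY5Y human neuroblastoma cells (1500/well) were treated with compounds for 16 h at 37 °C, then Caspase-Glo 3/7 luminescence was read after 1 h at room temperature. Data normalized to DMSO and 10 uM staurosporine; AC50 from Hill fits.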

[8] = Cellular Toxicity (caspase-3) BJ (AID 658);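 further: 0% = DMSO basal and 100% = 10 µM staurosporine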
Outline: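 Luminescent aminoluciferin-substrate cleavage reports caspase 3/7 activity in normal human BJ fibroblasts after 16 hr compound exposure at 37 °C. Normalized to DMSO (basal) and 10 uM staurosporine (100%); AC50 from Hill fit of concentration-response.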

[9] = Cellular Toxicity (caspase-3) MRC-5 (AID 659);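 further: 0% = DMSO basal and 100% = 10 µM staurosporine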
Outline: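 Luminescence from caspase-cleaved aminoluciferin substrate (Caspase-Glo 3/7, 1 hr RT) reports caspase 3/7 activity in MRC-5 lung fibroblasts after 16 hr compound exposure. Normalized to DMSO basal and 10 uM staurosporine as 100%; AC50 from Hill fits.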

[10] = Cellular Toxicity (caspase-3) Mesangial (AID 660); conditions: mesangial cells, normalized: DMSO 0%, 100 µM tamoxifen 100%; at 91.7 µM (top of the series);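 further: cells exposed to compound for 16 h before the caspase read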
Outline: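 Human renal glomerular mesangial cells (1000/well) were treated with compounds for 16 h at 37 °C in complete medium, then caspase 3/7 activity was read by Caspase-Glo luminescence. Data were normalized to DMSO and 100 uM tamoxifen; AC50 from Hill fits.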

[11] = Cellular Toxicity (caspase-3) SK-N-SH (AID 661);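 further: 0% = DMSO basal and 100% = 10 µM staurosporine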
Outline: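 SK-N-SH human neuroblastoma cells (1500/well) were treated with compounds for 16 hr at 37 °C in complete medium; caspase 3/7 activity was read by Caspase-Glo luminescence. AC50 came from Hill fits of data normalized to DMSO and 10 uM staurosporine.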

[12] = Cellular Toxicity (caspase-3) H-4-II-E (AID 663); conditions: H-4-II-E rat hepatoma, scaled: DMSO 0%, 100 µM tamoxifen 100%; at 92.2 µM (top of the series);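 further: cells exposed to compound for 16 hr before readout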
Outline: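 Luminescence from caspase-cleaved aminoluciferin substrate, read 20 min after reagent addition, reports caspase 3/7 activation in rat H-4-II-E cells after 16 hr compound exposure. Normalized to DMSO (basal) and 100 uM tamoxifen (100%); AC50 from Hill fits.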

[13] = Cellular Toxicity (caspase-3) Hek293 (AID 664); conditions: HEK293 caspase-3 activation, DMSO = 0%, 100 µM tamoxifen = 100%; at 92.2 µM (top of the series);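 further: cells exposed to compound for 16 h at 37 °C before readout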
Outline: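 HEK293 cells were exposed to compounds in complete medium for 16 hr at 37 °C, then caspase-3/7 activity was read by Caspase-Glo 3/7 luminescence after 20 min at room temperature. Data normalized to DMSO and 100 uM tamoxifen; AC50 from Hill fits.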

[14] = Cellular Toxicity (caspase-3) N2a (AID 665);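 further: compound exposure lasted 16 h at 37 °C before readout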
Outline: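 Mouse N2a neuroblastoma cells (1500/well) were treated with compounds for 16 h at 37 °C, then caspase-3/7 activity was read by Caspase-Glo luminescence after 1 h at room temperature. Data were normalized to DMSO and 10 uM staurosporine; AC50 from Hill fits.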

[15] = Cellular Toxicity (caspase-3) NIH 3T3 (AID 666);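 further: 0% = DMSO basal and 100% = 100 µM tamoxifen stimulation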
Outline: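 Mouse NIH 3T3 fibroblasts (1000 cells/well) were treated with compound for 16 hr at 37°C in complete medium; caspase-3/7 activity was read by Caspase-Glo luminescence. Normalized to DMSO and 100 uM tamoxifen; AC50 from Hill fits.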

[16] = Cellular Toxicity (caspase-3) Renal Proximal Tubule (AID 667); conditions: Potency: caspase-3 activation;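 further: cells exposed to compound for 16 hours at 37 °C before detection; 0% = DMSO basal and 100% = 10 µM staurosporine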
Outline: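 Primary rat proximal tubule cells, 1000/well, 5 h plating at 37 °C, then compound 16 h at 37 °C. Caspase-Glo 3/7 reagent, 1 h RT, luminescence. Normalized to DMSO (basal) and 10 uM staurosporine (100%); Hill-fit AC50.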

[17] = biological target: Cytochrome P450 3A4 (Homo sapiens) (UniProt P08684); assay: qHTS Assay for Inhibitors and Substrates of Cytochrome P450 3A4 (AID 884); further: on the % scale 0 is the no-effect control and ±100 the full control effect; nearly all actives have a fitted effect of over 50% in size
Chain of Cytochrome P450 3A4 (Homo sapiens) (P08684 whole entry, looked up): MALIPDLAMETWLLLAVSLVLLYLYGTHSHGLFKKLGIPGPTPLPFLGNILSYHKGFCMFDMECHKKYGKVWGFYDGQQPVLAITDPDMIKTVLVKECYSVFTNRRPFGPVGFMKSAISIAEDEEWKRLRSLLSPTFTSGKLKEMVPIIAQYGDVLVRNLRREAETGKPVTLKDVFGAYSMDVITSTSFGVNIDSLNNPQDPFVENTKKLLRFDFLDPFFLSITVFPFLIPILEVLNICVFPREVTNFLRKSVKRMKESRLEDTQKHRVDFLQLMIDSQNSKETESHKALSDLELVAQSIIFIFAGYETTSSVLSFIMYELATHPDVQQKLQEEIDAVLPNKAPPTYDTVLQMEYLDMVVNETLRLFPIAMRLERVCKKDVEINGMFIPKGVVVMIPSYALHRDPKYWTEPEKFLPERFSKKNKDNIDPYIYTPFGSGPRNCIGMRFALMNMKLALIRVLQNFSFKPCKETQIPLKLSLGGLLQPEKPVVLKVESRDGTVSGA
Outline: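 20 nM human CYP3A4 with 25 uM Luciferin-PPXE (at KM) in 200 mM KPO4, preincubated 10 min with compound; NADPH regeneration started a 60 min RT reaction. Luciferin detected by luminescence, normalized to 57 uM ketoconazole as full inhibition.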

[18] = Cell Viability - LYMP2-001 (AID 921);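 further: 0% = DMSO only and full inhibition = tetraoctylammonium bromide control wells; nearly all actives have a fitted effect of over 70% in size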
Outline: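 Human lymphoblastoid cells (Coriell), 2500 per well, were preincubated 5 hr at 37 C, then exposed to compounds in complete medium for 24 hr at 37 C. Cellular ATP was read by CellTiter-Glo luminescence; AC50 from Hill fits of concentration-response data.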

[19] = Cellular Toxicity (caspase-3) HUV-EC-C (AID 656)
Outline: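 HUV-EC-C endothelial cells, 1000/well, were pre-incubated 5 hr at 37°C, then exposed to compounds for 16 hr at 37°C. Caspase-Glo 3/7 luminescence was read after 20 min at room temperature. AC50 came from Hill fits, normalized to DMSO and 100 uM tamoxifen.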

Cc1cccc(C)c1
inactive: Potency [1] | Potency [2] | Potency [3] | Potency [4] | Potency [5] | caspase-3 activation [6] -2.27% | outcome [7] | outcome [8] | outcome [9] | caspase-3 activation [10] -0.476% | outcome [11] | caspase-3 activation [12] 0.714% | caspase-3 activation [13] 2.59% | outcome [14] | outcome [15] | Potency [16] | Potency [17] | Potency [18]

CC(O)COC(C)(C)C (stereo not given)
inactive: Potency [1] | Potency [2] | Potency [3] | Potency [4] | Potency [5] | outcome [19] | outcome [7] | outcome [8] | outcome [9] | caspase-3 activation [10] -1.28% | outcome [11] | caspase-3 activation [12] -0.238% | caspase-3 activation [13] 2.41% | outcome [14] | outcome [15] | Potency [16] | Potency [17] | Potency [18]

Cc1cccc(C(=O)O)c1[N+](=O)[O-]
inactive: Potency [1] | Potency [2] | Potency [3] | Potency [4] | Potency [5] | outcome [19] | outcome [7] | outcome [8] | outcome [9] | caspase-3 activation [10] 0.577% | outcome [11] | caspase-3 activation [12] 0.904% | caspase-3 activation [13] 3.47% | outcome [14] | outcome [15] | Potency [16] | Potency [17] | Potency [18]

CCc1ccccc1O
inactive: Potency [1] | Potency [2] | Potency [3] | Potency [4] | Potency [5] | outcome [19] | outcome [7] | outcome [8] | outcome [11] | caspase-3 activation [12] -0.213% | caspase-3 activation [13] -1.55% | outcome [14] | outcome [15] | Potency [16] | Potency [17] | Potency [18]

C=Cc1ccccc1C=C
inactive: Potency [1] | Potency [2] | Potency [3] | Potency [4] | Potency [5] | caspase-3 activation [6] -0.124% | outcome [7] | outcome [8] | outcome [9] | caspase-3 activation [12] 0.884% | caspase-3 activation [13] 1.48% | outcome [14] | outcome [15] | Potency [16] | Potency [17] | Potency [18]

Nc1ccc([N+](=O)[O-])c(N)c1
inactive: Potency [1] | Potency [2] | Potency [3] | Potency [4] | Potency [5] | caspase-3 activation [6] 0.952% | outcome [7] | outcome [8] | outcome [9] | outcome [11] | caspase-3 activation [12] -0.185% | caspase-3 activation [13] -0.316% | outcome [14] | outcome [15] | Potency [16] | Potency [17] | Potency [18]

COC(=O)CC#N
inactive: Potency [1] | Potency [2] | Potency [3] | Potency [4] | Potency [5] | outcome [19] | outcome [7] | outcome [8] | outcome [9] | caspase-3 activation [10] 0.486% | caspase-3 activation [12] 1.64% | caspase-3 activation [13] 0.82% | outcome [14] | outcome [15] | Potency [16] | Potency [18]

CC(C)C(C)C
inactive: Potency [1] | Potency [2] | Potency [3] | Potency [5] | caspase-3 activation [6] -0.000823% | outcome [19] | outcome [7] | outcome [8] | outcome [9] | caspase-3 activation [12] -0.199% | caspase-3 activation [13] -1.39% | outcome [14] | outcome [15] | Potency [16] | Potency [17] | Potency [18]
